Measured values as given in the supplement of paper PMC11732987, “Enantioselective OTUD7B fragment discovery through chemoproteomics screening and high-throughput optimisation” (Communications Chemistry, 2025).

Legend:
Test in all cases: log2 ratio of Biotin-Ahx-Ub-VS probe labelling (fragment/DMSO); higher = less target engagement (more negative = stronger competition), active = hit call of the paper (q ≤ 0.05, log2 ratio ≤ -1)
Conditions in all cases: compound concentration: 200 uM; treatment time: 3 h
ALG13 = biological target: T1, ALG13 (UniProt Q9NP73)
T1 sequence (whole entry): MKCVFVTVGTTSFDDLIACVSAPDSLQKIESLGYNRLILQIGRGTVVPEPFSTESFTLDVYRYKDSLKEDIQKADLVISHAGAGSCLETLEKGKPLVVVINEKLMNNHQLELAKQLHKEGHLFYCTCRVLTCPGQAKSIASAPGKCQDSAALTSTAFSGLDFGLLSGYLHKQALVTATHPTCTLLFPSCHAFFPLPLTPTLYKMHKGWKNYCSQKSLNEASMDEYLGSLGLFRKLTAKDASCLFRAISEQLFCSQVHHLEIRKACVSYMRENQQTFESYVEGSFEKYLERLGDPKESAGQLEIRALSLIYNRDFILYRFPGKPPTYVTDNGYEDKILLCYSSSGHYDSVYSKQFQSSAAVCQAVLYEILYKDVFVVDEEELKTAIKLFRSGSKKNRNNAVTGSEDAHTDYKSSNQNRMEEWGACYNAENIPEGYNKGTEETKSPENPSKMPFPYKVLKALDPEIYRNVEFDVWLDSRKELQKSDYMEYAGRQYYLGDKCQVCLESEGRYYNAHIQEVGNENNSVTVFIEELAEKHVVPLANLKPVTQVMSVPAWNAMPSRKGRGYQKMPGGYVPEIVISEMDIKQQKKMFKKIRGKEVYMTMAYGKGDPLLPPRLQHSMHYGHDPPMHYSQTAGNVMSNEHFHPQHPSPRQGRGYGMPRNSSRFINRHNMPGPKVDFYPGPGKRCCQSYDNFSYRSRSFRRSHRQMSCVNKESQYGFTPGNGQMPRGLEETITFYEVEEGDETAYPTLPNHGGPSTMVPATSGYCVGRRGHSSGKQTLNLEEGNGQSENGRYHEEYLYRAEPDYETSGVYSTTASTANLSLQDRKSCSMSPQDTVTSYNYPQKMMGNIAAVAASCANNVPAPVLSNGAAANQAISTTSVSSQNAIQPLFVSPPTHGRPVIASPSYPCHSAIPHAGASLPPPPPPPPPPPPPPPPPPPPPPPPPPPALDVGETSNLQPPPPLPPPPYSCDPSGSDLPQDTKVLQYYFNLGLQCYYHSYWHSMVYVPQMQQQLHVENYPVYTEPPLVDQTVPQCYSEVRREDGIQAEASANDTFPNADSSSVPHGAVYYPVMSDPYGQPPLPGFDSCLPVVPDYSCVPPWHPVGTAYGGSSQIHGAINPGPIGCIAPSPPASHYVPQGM
In short: (§1)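 Fragment (200 µM) or vehicle was incubated for 3 h with triplicate HEK293T lysate samples of 495 µg, which were then treated with Biotin-Ahx-Ub-VS at 0.5 µM final for 1 h. Labelled DUBs were enriched on NeutrAvidin, digested with LysC and trypsin, and analysed by diaPASEF LC-MS/MS. Values are average log2 fragment/vehicle ratios from an unpaired t-test on global-median-normalised Spectronaut label-free quantities, using proteins with ≥2 unique peptides.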

ATXN3 = ATXN3 (UniProt P54252)
In short: as §1

BAP1 = biological target: T2, BAP1 (UniProt Q92560)
T2 sequence (whole entry): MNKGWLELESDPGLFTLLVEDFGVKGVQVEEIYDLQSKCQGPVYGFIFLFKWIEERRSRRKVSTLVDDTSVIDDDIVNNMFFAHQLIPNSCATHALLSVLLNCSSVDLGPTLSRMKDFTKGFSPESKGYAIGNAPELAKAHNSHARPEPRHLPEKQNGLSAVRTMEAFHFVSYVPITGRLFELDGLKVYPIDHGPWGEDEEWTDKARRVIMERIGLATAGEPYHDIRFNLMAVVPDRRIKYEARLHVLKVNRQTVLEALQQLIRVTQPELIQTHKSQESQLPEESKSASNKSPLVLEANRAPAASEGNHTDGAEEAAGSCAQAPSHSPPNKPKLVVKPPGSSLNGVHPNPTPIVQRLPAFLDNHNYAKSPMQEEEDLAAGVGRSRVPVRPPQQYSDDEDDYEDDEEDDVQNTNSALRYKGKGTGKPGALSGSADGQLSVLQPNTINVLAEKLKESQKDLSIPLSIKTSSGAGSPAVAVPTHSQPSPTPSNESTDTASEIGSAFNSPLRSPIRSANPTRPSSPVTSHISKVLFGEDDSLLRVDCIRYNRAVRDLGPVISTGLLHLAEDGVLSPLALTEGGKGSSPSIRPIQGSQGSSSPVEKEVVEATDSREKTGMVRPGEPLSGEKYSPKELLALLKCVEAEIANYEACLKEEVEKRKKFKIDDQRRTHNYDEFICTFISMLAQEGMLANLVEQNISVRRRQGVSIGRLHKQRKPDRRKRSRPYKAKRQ
In short: as §1

EIF3F = EIF3F (UniProt O00303)
In short: as §1

EIF3H = EIF3H (UniProt O15372)
In short: as §1

FAM105A = biological target: T3, FAM105A (UniProt Q9NUU6)
T3 sequence (whole entry): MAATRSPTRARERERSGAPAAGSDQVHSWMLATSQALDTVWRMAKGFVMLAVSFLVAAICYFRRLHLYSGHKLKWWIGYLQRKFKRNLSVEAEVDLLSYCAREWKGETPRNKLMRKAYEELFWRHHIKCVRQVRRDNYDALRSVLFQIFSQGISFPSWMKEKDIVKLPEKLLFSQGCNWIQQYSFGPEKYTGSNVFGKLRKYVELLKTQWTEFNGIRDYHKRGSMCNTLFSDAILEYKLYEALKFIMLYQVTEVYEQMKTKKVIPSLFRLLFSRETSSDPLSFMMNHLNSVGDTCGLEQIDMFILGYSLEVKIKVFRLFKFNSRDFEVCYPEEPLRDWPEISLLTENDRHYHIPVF
In short: as §1

OTUB1 = OTUB1 (UniProt Q96FW1)
In short: as §1

OTUD4 = biological target: T4, OTUD4 (UniProt Q01804)
T4 sequence (whole entry): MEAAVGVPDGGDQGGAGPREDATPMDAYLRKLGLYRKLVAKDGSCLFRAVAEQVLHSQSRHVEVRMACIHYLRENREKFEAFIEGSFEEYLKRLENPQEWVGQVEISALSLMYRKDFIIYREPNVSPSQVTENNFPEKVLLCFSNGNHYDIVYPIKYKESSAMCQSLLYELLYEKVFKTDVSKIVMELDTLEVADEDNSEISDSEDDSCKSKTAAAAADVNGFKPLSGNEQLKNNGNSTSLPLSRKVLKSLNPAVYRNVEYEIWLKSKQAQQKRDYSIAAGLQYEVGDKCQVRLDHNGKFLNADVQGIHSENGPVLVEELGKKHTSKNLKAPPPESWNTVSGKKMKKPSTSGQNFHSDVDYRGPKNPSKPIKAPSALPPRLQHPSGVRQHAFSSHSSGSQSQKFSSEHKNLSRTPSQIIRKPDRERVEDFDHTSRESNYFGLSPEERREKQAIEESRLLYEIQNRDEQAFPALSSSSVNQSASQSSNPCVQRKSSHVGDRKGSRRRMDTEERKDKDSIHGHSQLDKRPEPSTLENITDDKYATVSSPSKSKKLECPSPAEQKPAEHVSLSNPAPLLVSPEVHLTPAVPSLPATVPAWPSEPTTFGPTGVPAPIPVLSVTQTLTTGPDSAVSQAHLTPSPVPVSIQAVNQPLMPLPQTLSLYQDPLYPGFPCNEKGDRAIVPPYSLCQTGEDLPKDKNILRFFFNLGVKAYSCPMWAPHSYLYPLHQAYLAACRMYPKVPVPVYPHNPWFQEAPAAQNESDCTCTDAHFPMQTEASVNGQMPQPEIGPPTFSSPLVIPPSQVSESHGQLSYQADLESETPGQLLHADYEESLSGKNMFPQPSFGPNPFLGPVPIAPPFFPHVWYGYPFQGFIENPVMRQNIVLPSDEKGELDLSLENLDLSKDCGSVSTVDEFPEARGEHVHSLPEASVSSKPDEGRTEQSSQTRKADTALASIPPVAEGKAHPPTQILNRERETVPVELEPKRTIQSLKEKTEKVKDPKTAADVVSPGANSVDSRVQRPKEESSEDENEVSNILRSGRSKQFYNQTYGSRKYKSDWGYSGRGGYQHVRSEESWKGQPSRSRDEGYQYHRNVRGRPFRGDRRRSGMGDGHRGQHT
In short: as §1

OTUD5 = biological target: T5, OTUD5 (UniProt Q96G74)
T5 sequence (whole entry): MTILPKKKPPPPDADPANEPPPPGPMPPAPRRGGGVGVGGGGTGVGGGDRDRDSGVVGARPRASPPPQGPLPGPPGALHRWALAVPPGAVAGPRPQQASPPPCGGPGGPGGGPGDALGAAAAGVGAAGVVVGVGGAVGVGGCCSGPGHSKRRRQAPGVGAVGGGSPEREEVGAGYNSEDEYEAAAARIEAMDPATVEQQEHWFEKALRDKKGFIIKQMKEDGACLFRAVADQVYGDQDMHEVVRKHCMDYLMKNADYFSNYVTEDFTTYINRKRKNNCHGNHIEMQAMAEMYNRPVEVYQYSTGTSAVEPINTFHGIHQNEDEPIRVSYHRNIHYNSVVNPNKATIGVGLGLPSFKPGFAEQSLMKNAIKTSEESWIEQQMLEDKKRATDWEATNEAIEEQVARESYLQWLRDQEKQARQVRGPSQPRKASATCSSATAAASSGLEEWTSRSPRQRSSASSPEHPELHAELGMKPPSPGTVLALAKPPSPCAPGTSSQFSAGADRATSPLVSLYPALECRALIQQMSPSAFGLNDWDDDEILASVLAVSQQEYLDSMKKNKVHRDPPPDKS
In short: as §1

Measured: log2 ratio of Biotin-Ahx-Ub-VS probe labelling

Chain of EIF3H (O15372 whole entry): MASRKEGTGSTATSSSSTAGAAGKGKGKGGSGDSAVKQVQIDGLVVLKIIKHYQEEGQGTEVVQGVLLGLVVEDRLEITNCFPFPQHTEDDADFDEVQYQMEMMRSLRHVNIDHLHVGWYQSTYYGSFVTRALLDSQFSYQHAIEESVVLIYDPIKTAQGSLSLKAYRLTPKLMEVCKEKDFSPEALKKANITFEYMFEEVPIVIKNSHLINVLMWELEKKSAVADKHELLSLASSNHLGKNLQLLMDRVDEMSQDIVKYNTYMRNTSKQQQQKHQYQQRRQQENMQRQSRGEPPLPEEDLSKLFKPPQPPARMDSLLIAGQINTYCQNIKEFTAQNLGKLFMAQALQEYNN
Chain of ATXN3 (P54252 whole entry): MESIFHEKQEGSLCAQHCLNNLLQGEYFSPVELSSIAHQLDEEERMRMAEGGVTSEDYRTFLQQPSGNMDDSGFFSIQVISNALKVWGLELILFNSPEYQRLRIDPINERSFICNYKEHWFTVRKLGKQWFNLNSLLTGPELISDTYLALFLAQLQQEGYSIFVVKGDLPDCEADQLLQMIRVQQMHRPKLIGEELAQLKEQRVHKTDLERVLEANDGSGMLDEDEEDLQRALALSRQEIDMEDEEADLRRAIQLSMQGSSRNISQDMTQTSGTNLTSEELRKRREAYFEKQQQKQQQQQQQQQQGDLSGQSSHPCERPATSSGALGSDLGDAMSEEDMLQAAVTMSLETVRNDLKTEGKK
Chain of OTUB1 (Q96FW1 whole entry): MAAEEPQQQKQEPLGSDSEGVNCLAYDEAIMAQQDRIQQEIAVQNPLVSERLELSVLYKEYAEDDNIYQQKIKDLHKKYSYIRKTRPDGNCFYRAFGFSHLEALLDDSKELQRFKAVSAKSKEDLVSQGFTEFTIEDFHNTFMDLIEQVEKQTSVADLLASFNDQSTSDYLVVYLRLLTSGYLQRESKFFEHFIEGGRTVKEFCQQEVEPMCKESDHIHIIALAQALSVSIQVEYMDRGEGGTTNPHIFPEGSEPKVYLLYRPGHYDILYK
Chain of EIF3F (O00303 whole entry): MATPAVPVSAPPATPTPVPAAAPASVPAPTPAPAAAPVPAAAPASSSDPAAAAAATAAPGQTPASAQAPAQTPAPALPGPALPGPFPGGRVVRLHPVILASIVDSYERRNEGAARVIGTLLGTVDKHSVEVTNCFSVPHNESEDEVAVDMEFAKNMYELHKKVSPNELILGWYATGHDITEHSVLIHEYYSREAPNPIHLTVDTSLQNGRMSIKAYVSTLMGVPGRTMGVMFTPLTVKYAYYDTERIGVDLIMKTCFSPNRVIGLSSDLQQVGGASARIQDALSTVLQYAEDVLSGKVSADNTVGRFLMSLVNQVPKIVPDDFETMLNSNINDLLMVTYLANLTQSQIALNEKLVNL

O=C(CCl)NCc1ccc(N2CCOCC2)c(F)c1
inactive: ALG13 -0.435 | ATXN3 -0.0444 | EIF3F -0.139 | EIF3H -0.335 | FAM105A 0.388 | OTUB1 -0.0261 | OTUD4 -0.0414 | OTUD5 0.0267
active: BAP1 -2.54

CCC(NC(=O)CCl)c1ccc(Cl)cc1 (stereo unspecified)
inactive: ALG13 0.101 | ATXN3 -0.139 | EIF3F -0.0176 | EIF3H -0.0528 | FAM105A 0.315 | OTUB1 -0.267 | OTUD4 -0.628 | OTUD5 -0.123
active: BAP1 -2.81

Cl.Cn1ncc2c1CC(NC(=O)CCl)CC2 (stereo unspecified)
inactive: ALG13 0.027 | ATXN3 -0.0274 | EIF3F -0.121 | EIF3H -0.266 | FAM105A 0.307 | OTUB1 -0.112 | OTUD4 -0.464 | OTUD5 0.000518
active: BAP1 -1.1

O=C(CCl)Nc1cccc(NC(=O)c2ccccc2)c1
inactive: ALG13 0.117 | ATXN3 0.278 | EIF3F -0.291 | EIF3H 0.304 | FAM105A -0.516 | OTUB1 -0.202 | OTUD4 0.39 | OTUD5 -0.0636
active: BAP1 -3.32

O=C(CCl)Nc1cc2c(cc1Cl)OCCCO2
inactive: ALG13 0.0687 | ATXN3 -0.0939 | EIF3F -0.197 | EIF3H -0.577 | FAM105A 0.278 | OTUB1 -0.0827 | OTUD4 0.136 | OTUD5 -0.0905
active: BAP1 -3.43

Cc1cccn2cc(CCNC(=O)CCl)nc12.Cl
inactive: ALG13 0.103 | ATXN3 -0.114 | BAP1 -0.597 | EIF3F -0.323 | EIF3H 0.00132 | FAM105A 0.112 | OTUB1 -0.0371 | OTUD4 0.123 | OTUD5 0.0126

Cc1n[nH]c2c1CN(C(=O)CCl)CC2
inactive: ALG13 0.0341 | ATXN3 -0.888 | BAP1 -1.1 | EIF3F -0.389 | EIF3H 0.366 | FAM105A 0.0256 | OTUB1 -0.0671 | OTUD4 -0.753
active: OTUD5 -1.05

O=C(CCl)N1CCC(c2nc3ccccc3o2)CC1
inactive: ALG13 -0.377 | ATXN3 -0.627 | EIF3F -0.00792 | EIF3H 0.264 | FAM105A 0.258 | OTUB1 0.109 | OTUD4 -0.417 | OTUD5 -0.841
active: BAP1 -1.64

Cc1ccccc1CN(C)C(=O)CCl
inactive: ALG13 -0.539 | EIF3F -0.115 | EIF3H 0.207 | FAM105A -0.463 | OTUB1 -0.437 | OTUD4 -0.914
active: ATXN3 -1.13 | BAP1 -2.27 | OTUD5 -1.15

O=C(CCl)NCc1cccc(N2CCCC2=O)c1
inactive: ALG13 -0.0431 | ATXN3 -0.37 | EIF3F 0.179 | EIF3H 0.112 | FAM105A -0.0389 | OTUB1 0.122 | OTUD4 -0.18 | OTUD5 -0.358
active: BAP1 -3.09

O=C(CCl)N1CCC2(CCC(O)CC2)CC1
inactive: ALG13 -0.532 | ATXN3 -0.833 | BAP1 -0.626 | EIF3F -0.321 | EIF3H 0.288 | FAM105A 0.217 | OTUB1 -0.0501 | OTUD4 -0.206 | OTUD5 -0.29

CNC(=O)C1(NC(=O)CCl)CCCCC1
active: BAP1 -1.12
inactive: ALG13 -1.06 | ATXN3 -0.161 | EIF3F -0.192 | EIF3H 0.0858 | FAM105A -0.00491 | OTUB1 0.0146 | OTUD4 -0.439 | OTUD5 -0.0782

Cc1ccccc1C1(CNC(=O)CCl)CCOCC1
active: BAP1 -1.23
inactive: ALG13 0.22 | ATXN3 -0.273 | EIF3F 0.0678 | EIF3H 0.00175 | FAM105A 0.0441 | OTUB1 -0.0623 | OTUD4 -0.322 | OTUD5 -0.157

Cc1ccc(CC(CO)CNC(=O)CCl)cc1 (stereo unspecified)
active: BAP1 -3.74
inactive: ALG13 -0.289 | ATXN3 -0.385 | EIF3F 0.0794 | EIF3H 0.139 | FAM105A 0.442 | OTUB1 -0.0508 | OTUD4 -0.858 | OTUD5 -0.455
